# Experimental data from PubChem BioAssay AID1478 (National Center for Advancing Translational Sciences (NCATS), 2009).
# The whole screen tested about 200,000 compounds, of which about 860 (0.43%) were called active. The call rests on the fitted dose curve; in most records, active means well fitted inhibition curve with a large enough effect; inconclusive means small, poorly fitted or top-dose-only effect; inactive means flat fitted curve, though single readings scatter. The entries come from a sample that favours actives as a whole.
# Biological target: Cruzipain (Trypanosoma cruzi) (UniProt P25779)
# Experiment: qHTS Assay for Promiscuous and Specific Inhibitors of Cruzain (with detergent); further: nearly all actives have a fitted effect of over 40% in size
# Conditions: purified cruzain, Z-FR-AMC fluorescence, 0.01% Triton
# Method: Cruzain (3.4.22.51) is a cysteine protease from the tropical parasite Trypanosoma cruzi. Dual qHTS experiment was performed against the NCGC compound collection in order to 1) identify novel inhibitors of the enzyme and 2) profile the compound collection for promiscuous inhibitors operating via colloidal aggregation (by performing detergent-free and detergent-containing comparison screens). Cruzain was assayed by the use of fluorogenic coumarin-based substrate Z-FR-AMC: proteolytic cleavage releases AMC, whose fluorescence is measured at 360 nm excitation and 450 nm emission. Purified cruzain was supplied by the labs of Prof. James McKerrow and Brian Shoichet, UC San Francisco.
# This assay had 0.01% Triton X-100 concentration. See also releated assay "qHTS Assay for Promiscuous and Specific Inhibitors of Cruzain (without detergent)" with 0.00005% Triton X-100.
# See following references for additional details:
# Assay Provider: Shoichet, Brian; University of California, San Fancisco
# Screening Center PI: Austin, C.P.
# Screening Center: NIH Chemical Genomics Center [NCGC]
# Buffer: 100 mM Sodium Acetate, pH 5.5, 5 mM DTT, Triton X-100 concentration: 0.01%.
# Buffer in columns 3 and 4 as negative control (no enzyme).
# Substrate solution: 2 uM final concentration of Z-FR-AMC (catalog number I-1160, Bachem) dispensed throughout the plate.
# Enzyme: 1.5 nM Cruzain final concentration in columns 1, 2, 5-48. Column 1 is neutral (100% activity). Column 2 contained titration of covalent inhibitor K11777, starting concentration 1 mM, then 1:2 dilution in duplicate).
# Three uL of enzyme or buffer were dispensed to 1536-well Greiner black solid bottom plates. Compounds and controls (23 nL) were transferred via Kalypsys PinTool. The plates were incubated for 15 min at room temperature, and then 1 uL of substrate solution was added to start the reaction. The plates were immediately transferred to and read 4 times every 30 seconds for 2 min on ViewLux High-throughput CCD imager (Perkin-Elmer) using 360 nm excitation and 450 nm emission fluorescence protocol. The fluorescence intensity difference between the third and the first time points (time lapse of 60 seconds) was used to compute reaction progress.
# Potency means the concentration at half of the fitted maximal effect.
# Cruzipain (Trypanosoma cruzi), sequence (P25779 123-467 limits assumed): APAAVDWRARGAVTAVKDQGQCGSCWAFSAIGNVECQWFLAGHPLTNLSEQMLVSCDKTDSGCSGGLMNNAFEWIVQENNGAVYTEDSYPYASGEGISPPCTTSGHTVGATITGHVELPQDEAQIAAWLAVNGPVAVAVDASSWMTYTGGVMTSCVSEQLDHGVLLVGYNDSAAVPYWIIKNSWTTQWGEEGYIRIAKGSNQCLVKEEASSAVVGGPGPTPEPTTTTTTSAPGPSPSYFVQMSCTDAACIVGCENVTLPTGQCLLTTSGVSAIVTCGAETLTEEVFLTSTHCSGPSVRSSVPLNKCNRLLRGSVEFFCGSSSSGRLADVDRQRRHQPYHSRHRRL
Compound,"max response, negative = inhibition",Potency
COc1ccc(NC(=O)CSc2nnc(-c3nnn(-c4ccc(F)cc4)c3C)o2)cc1,-0.381% (inactive),
Cc1cccc(NC(=O)CSc2ncc(-c3ccccc3)[nH]2)c1C,-4.22% (inactive),
N#Cc1nc(N)nc(N(c2ccccc2)c2ccccc2)n1,,2.24 µM (active)
Clc1ccccc1SCc1nc2ccccc2[nH]1,-1.73% (inactive),
COc1cccc(C(=O)NCC(=O)OCc2cc(=O)n3ccsc3n2)c1,-1.65% (inactive),
NC(=S)N/N=C/c1coc2cc(Cl)ccc2c1=O,-8.88% (inactive),
Cc1ccc(Cn2c(CNC(=O)Cc3cccc(C)c3)nc3cccnc32)cc1,-1.98% (inactive),
CCOc1ccc(N2CC(C)Cn3c2nc2c3c(=O)n(Cc3c(F)cccc3Cl)c(=O)n2C)cc1 (stereo unspecified),-3.27% (inactive),
O=S(=O)(c1ccccc1)c1nc(-c2ccc(Cl)cc2Cl)oc1N1CCCCC1,-15.9% (inactive),
CC(NC(=O)CCc1cn(Cc2ccccc2Cl)c2ccccc12)c1ccccc1 (stereo unspecified),-2.02% (inactive),
CC(Oc1ccc(Cl)cc1)C(=O)OCC(=O)Nc1ncc(Cl)cc1Cl (stereo unspecified),-4.76% (inactive),
CCOC(=O)N1CCN(C(=O)c2cc3c(ccc4ccccc43)oc2=O)CC1,-4.28% (inactive),
Cn1c(C(=O)NCCN2CCc3ccccc3C2)cc2c(=O)[nH]c3ccccc3c21,,15.8 µM (active)
CCN(CC)S(=O)(=O)c1nnc(NC(=O)COc2ccccc2Cl)s1,-2.1% (inactive),
Cc1ccc(-c2c3c(=O)n(C)c(=O)n(C)c3cn2-c2ccccc2O)cc1,0.548% (inactive),
COC(=O)Cc1nc2ccccc2[nH]1,8.1% (inactive),
CNc1ccc(-c2nc(-c3ccco3)no2)cc1[N+](=O)[O-],-3.84% (inactive),
COc1ccc(OC(C)C(=O)NCCc2nc3ccccc3[nH]2)cc1 (stereo unspecified),-6.04% (inactive),
c1ccc2cc3c(NCCN4CCOCC4)ccnc3cc2c1,,28.2 µM (active)

Compound,"max response, negative = inhibition",Potency
Fc1ccc2[nH]c3c(N4CCSCC4)ncnc3c2c1,-6.83% (inactive),
CCN1CCCC1CNc1ncnc2c1[nH]c1ccc(F)cc12 (stereo unspecified),,25.1 µM (active)
CCn1c(=N)c(S(=O)(=O)c2ccc(F)cc2)cc2c(=O)n3ccccc3nc21,,22.4 µM (active)
COc1ccc2[nH]c3c(c2c1)CCN(C(=O)CCC1CCCC1)C3c1ccc(F)cc1 (stereo unspecified),7.03% (inactive),
COc1cc(OC)c(NC(=O)c2cc(S(=O)(=O)N3CCCC3)cn2C)cc1Cl,-0.944% (inactive),
CCc1ccccc1NC(=O)Cc1ccc(NC(=O)N2CCCCc3ccccc32)cc1,-5.61% (inactive),
COc1ccc(-c2c3c(=O)n(C)c(=O)n(C)c3cn2-c2cccc(OC)c2)cc1,-3.29% (inactive),
CN(c1ccc(C(=O)NCc2ccccn2)cc1)S(C)(=O)=O,1.59% (inactive),
CCCCCn1c(CCCNC(=O)c2ccccc2OC)nc2ccccc21,-1.13% (inactive),
COc1cc(OC)c(NC(=O)c2cnc(N3CCCC3)nc2C)cc1Cl,-6.84% (inactive),
O=C(COc1ccccc1)NCCc1nc2ccccc2[nH]1,,15.8 µM (active)
COc1ccc(Cn2ccn(CC(=O)Nc3cc(C)ccc3C)c(=O)c2=O)cc1,-6.93% (inactive),
CC(C)(C)c1ccc(C(=O)Nc2ccc3c(c2)CCCN3C(=O)c2cccs2)cc1,-4.1% (inactive),
O=c1cc2nc(-c3ccccc3)nc(SCCOc3ccc(Cl)cc3)n2[nH]1,0.045% (inactive),
COc1ccccc1CNc1ccc(-c2nc(-c3ccccc3C)no2)cc1[N+](=O)[O-],-3.81% (inactive),
CCOC(=O)C1CCN(C(c2ccc(F)cc2)c2sc3nc(-c4ccco4)nn3c2O)CC1 (stereo unspecified),-3.73% (inactive),
COc1ccc(C)cc1-n1nnnc1SCC(=O)c1cc(C)n(Cc2ccco2)c1C,-1.61% (inactive),
O=C(CSc1nc2nccnc2c(=O)n1CCc1c[nH]c2ccccc12)Nc1ccccc1F,-2.4% (inactive),
CCOc1ccc(-c2nonc2NC(=O)c2oc3ccc(C)cc3c2C)cc1OCC,-1.93% (inactive),

Compound,"max response, negative = inhibition",Potency
CCN1CCN(C(c2ccc(C)cc2)c2c(O)cc(C)n(Cc3ccco3)c2=O)CC1 (stereo unspecified),0.51% (inactive),
Cc1cc(=O)c2cc(C(=O)Nc3cccc(C)c3C)ccc2[nH]1,-3.15% (inactive),
Cc1ccc(CNS(=O)(=O)c2ccc(C(=O)N(C)C)s2)cc1,-0.386% (inactive),
COc1ccc(C(=O)N2CC3(C)CC2CC(C)(C)C3)cc1OC (stereo unspecified),-2.5% (inactive),
CC(=O)Nc1cc(C(=O)NCc2ccc(F)cc2Cl)ccc1Sc1ccc(Cl)cc1,1.77% (inactive),
COCCn1c(SCC(=O)c2cc(C)ccc2C)nc2cc(C(=O)NC3CCCC3)ccc2c1=O,-0.0872% (inactive),
Cc1ccc(-n2ncc3c(NCCCn4ccnc4)ncnc32)cc1Cl,-0.0419% (inactive),
CCCn1c(=N)c(C(=O)NCc2ccccc2)cc2c(=O)n3cccc(C)c3nc21,-0.842% (inactive),
Cc1cc(C(=O)COC(=O)CNC(=O)c2ccc(F)cc2)c(C)n1Cc1ccco1,,14.1 µM (active)
CCOc1cccc(C(=O)Nc2nnc(S(=O)(=O)N(C)c3ccc(C)cc3)s2)c1,-2.64% (inactive),
CNC(=O)c1cc2c(ccc3ccccc32)oc1=N,,28.2 µM (active)
Cc1ccc(-c2noc(-c3nnn(-c4cccc(C(F)(F)F)c4)c3N)n2)cc1,0.534% (inactive),
CN(C)c1ccc(-c2nc(NCCN3CCOCC3)c3ccccc3n2)cc1,-4.87% (inactive),
Cc1ccc(C)c(NC(CC(=O)c2ccccc2)C(=O)OCC(=O)c2cccs2)c1 (stereo unspecified),-3.94% (inactive),
Cc1cccc(N2CCN(C(=O)CCn3c(=O)c4cccn4c4cccnc43)CC2C)c1 (stereo unspecified),-4.9% (inactive),
CC(=O)NC1=NN(C(C)=O)C(C)(CCS(=O)(=O)c2ccc(Cl)c(Cl)c2)S1 (stereo unspecified),-3.08% (inactive),
O=C(CCS(=O)(=O)c1ccc2c(c1)NC(=O)CO2)Nc1cccc(C(F)(F)F)c1,-1.23% (inactive),
O=C(Nc1nnc(SCc2ccccc2)s1)c1ccco1,0.832% (inactive),
